Screens (PubChem)
MOR-DOR ag: agonists of human mu-delta opioid receptor heterodimerization | P35372+P41143 | activation, % at 9.3 µM | cells, OPRM1-OPRD1 heterodimerization, luminescence | 340,000 compounds, 0.3% hits; in the data active = activation above about 18%;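 also: 0% = vehicle-treated cells and 100% = reference agonist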
HTR5A ag: HTR5A agonism, opioid heterodimer counter-screen. P47898. HTR5A agonist assay, luminescence, cell-based. activation, % at 9.3 µM. 340,000 compounds, 0.61% hits. AID 504692; in the data active = activation mostly above about 9.5%, no sharp cut-off; inactive = mostly below about 7.6%;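 also: 0% = cells with vehicle only and 100% = reference agonist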
Target sequence (P47898 whole entry, looked up): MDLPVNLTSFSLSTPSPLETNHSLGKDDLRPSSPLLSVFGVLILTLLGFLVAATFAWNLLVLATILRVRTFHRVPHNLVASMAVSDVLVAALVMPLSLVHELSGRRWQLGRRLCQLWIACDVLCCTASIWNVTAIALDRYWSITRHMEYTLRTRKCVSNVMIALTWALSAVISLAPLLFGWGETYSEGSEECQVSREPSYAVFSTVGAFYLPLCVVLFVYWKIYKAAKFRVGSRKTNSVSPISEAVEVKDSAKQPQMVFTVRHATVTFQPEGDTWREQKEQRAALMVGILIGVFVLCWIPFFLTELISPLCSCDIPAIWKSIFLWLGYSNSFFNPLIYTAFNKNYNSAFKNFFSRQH
HTR5A inv ctr: HTR5A inverse agonism, opioid heterodimer counter-screen; HTR5A cell line, luminescence; 340,000 compounds, 0.083% hits; P47898; inhibition, % at 9.3 µM; in the data active = inhibition mostly above about 23%, no sharp cut-off; inactive = mostly below about 18%;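 also: 0% = cells with DMSO and 100% = no-cell wells with DMSO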
OPRM1-OPRD1 inv: inverse agonist of human OPRM1-OPRD1 heterodimerization; inhibition, % at 9.3 µM; cell-based MOR-DOR heterodimer luminescence, inverse agonism; AID 504357; P35372+P41143; 340,000 compounds, 0.21% hits; in the data active = inhibition above about 22%, passing the limit was not always enough;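 also: 0% = cells with DMSO and 100% = wells without cells with DMSO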
* marks the source's active call; other numbers are inactive results. The list is not random: actives were taken first. Their share in the collection is about 1.1%.

SMILES	MOR-DOR ag	HTR5A ag	HTR5A inv ctr	OPRM1-OPRD1 inv
Cn1ccnc1SCC(=O)Nc1cccc(C(F)(F)F)c1	-0.8	0.5	2.8	4.5
CNC(=S)NNc1nncc2ccccc12	-2.3	12.0*	-30.1	11.0
CCN1C(=O)CS/C1=N\S(=O)(=O)c1ccc(Cl)cc1	-0.9	0.2	-0.7	4.6
CCOC(=O)c1ccc(Nc2nc(C)nc3c2nnn3Cc2ccccc2)cc1	5.2	8.5*	-28.9	-25.1
O=P(OC1CCCCC1)(OC1CCCCC1)C(O)c1c(Cl)cccc1Cl (stereo not drawn)	3.3	4.2	-10.9	-16.5
Cc1ccc(S(=O)(=O)CCC(=O)Oc2ccc(-c3nnco3)cc2)cc1	-1.8	-4.7	12.8	9.1
O=C(CCn1c(=S)[nH]c2ccccc2c1=O)N1CCCCC1	-2.5	9.4*	-35.1	12.5
Cc1cc(NC(=O)CSCC(=O)OC(C)C(=O)N(C)Cc2ccccc2)no1 (stereo not drawn)	-2.4	0.5	-1.2	15.5
CC1=CC(=O)C=C(C)C1=NOC(=O)/C=C\c1ccccc1	4.3	12.8*	-0.5	-31.2
c1ccc(-c2cnn3nnnc3n2)cc1	0.7	12.4*	-25.5	-4.1
C[C@H](CO)N1C[C@H](C)[C@H](CN(C)Cc2ccc(-c3ccccc3)cc2)Oc2ccc(NS(=O)(=O)c3ccccc3)cc2CC1=O	4.2	13.8*	-23.3	-24.5
CCOc1ccc(Cn2nnc(C(=O)Nc3cc(C)cc(C)c3)c2N)cc1	6.0	11.8*	-31.1	-29.9
Cn1c(SCC(=O)c2ccccc2)nc2cccnc21	1.8	9.7*	11.6	-10.5
CCC(CC)NC(=O)c1nn(Cc2ccccc2)c(=O)c2ccccc12	4.7	9.8*	-26.0	-35.0
Cc1ccc(Cl)cc1N1CCN(C(=O)c2noc(C)c2[N+](=O)[O-])CC1	14.9	10.0*	-37.4	-74.8
O=C(NCC1(c2ccccc2)CCCC1)C(=O)NCC1(c2ccccc2)CCCC1	0.6	9.9*	9.1	-2.8
CC(C)(C)CC(=O)N1CCC(c2nc3c(nnn3Cc3c(F)cccc3Cl)c(=O)[nH]2)CC1	-1.3	10.7*	27.5	8.1
O=C(COC(=O)c1cc(S(=O)(=O)NCc2ccccc2)ccc1O)NCc1ccccc1	-1.6	5.7	-20.1	8.4
CCOC(=O)c1c(CSC(=N)N)n(C)c2cc(Br)c(OC(C)=O)cc12	-1.2	4.3	15.9	5.8
O=c1[nH]cnc2c1c(-c1ccccc1)cn2-c1cccc(Cl)c1	5.4	10.0*	-20.8	-28.0
Cc1ccc(NC(=O)CSc2nnc3c(n2)[nH]c2ccccc23)cc1	-1.3	11.4	8.1	6.7
Nc1nonc1-n1nnc(C(=O)N/N=C/c2cccc(Cl)c2)c1-c1ccc2c(c1)OCO2	-1.6	10.0*	16.2	8.4
CCOC(=O)c1c(NC(=O)c2ccccc2Cl)sc2c1CCc1ccccc1-2	1.6	0.6	11.8	-8.1
COc1ccc(NC(=O)CCC(=O)Nc2nnc(C(C)C)s2)cc1Cl	-0.4	12.0*	-31.8	1.8
CCCCOc1cccc(C2C(C(=O)c3ccc(C)o3)=C(O)C(=O)N2Cc2ccco2)c1 (stereo not drawn)	-1.1	12.9*	-47.3	6.4
SMILES	MOR-DOR ag	HTR5A ag	HTR5A inv ctr	OPRM1-OPRD1 inv
Cc1cccc(S(=O)(=O)Nc2ccc(-c3cn4ccccc4n3)cc2)c1	0.6	-0.7	4.3	-3.2
CC(C)=N/N=C1\NC(=O)C(C)S1 (stereo not drawn)	-2.4	5.6	16.2	12.2
CC(NC(=O)c1ccco1)C1COc2ccccc2O1 (stereo not drawn)	-0.8	-2.8	-12.3	4.7
O=C(COc1ccccc1Cl)Nc1ccc(NC(=O)c2ccco2)cc1	-2.6	-0.6	1.6	14.1
Cn1c(=O)c2c(ncn2CC(COCc2ccc(Cl)cc2)OCc2ccc(Cl)cc2)n(C)c1=O (stereo not drawn)	-0.9	2.1	-5.7	5.0
O=[N+]([O-])c1c(Nc2ccccc2O)cc(Cl)c2nonc12	-5.6	-12.1	8.2	28.7*
CC(C)(C)OC(=O)C[C@@H]1C/C=C\C[C@@H](CC(=O)N(CCO)Cc2ccccc2)C(=O)NC[C@H](c2ccccc2)OC1=O	-0.7	11.6*	23.6	4.3
Cc1ccc(S(=O)(=O)NCC(=O)OCC(=O)c2ccc(S(=O)(=O)N3CCCCC3)cc2)cc1C	-18.7	-17.1	42.1*	77.5*
CC(=O)n1cc(CO)c2ccccc21	-1.2	2.1	4.1	5.9
CC(C)(C)OC(=O)NCCCCCNC(=O)c1ncn(Cc2ccccc2)c1C(=O)NCCCCCNC(=O)OC(C)(C)C	-0.1	1.3	-18.3	0.9
Cn1ncc2c(O/N=C(\N)c3ccc(C(F)(F)F)cc3)ncnc21	39.2*	48.1*	0.6	-195.6
COc1ccc(Cl)cc1NC(=O)c1cc(-c2ccccc2O)n[nH]1	11.9	-0.2	0.4	-71.4
Cc1cc(C)n2nc(SCCCC(=O)c3ccccc3)nc2n1	-2.3	3.4	14.8	11.3
COC(=O)c1ccc2c(c1)N(Cc1ccccc1F)C(=O)c1ccccc1S2=O (stereo not drawn)	-0.5	1.6	-4.5	2.9
CCOC(=O)CSc1ncnc2c1c(-c1ccccc1)cn2-c1ccc(OC)cc1	-0.6	-3.2	8.3	3.0
COc1nc2ccccc2nc1CCC(=O)O	-1.1	4.3	-11.6	5.5
Cc1ccc(C(C)C)c(OCc2ccc(C(=O)N/N=C/c3ccc(O)c(O)c3)cc2)c1	3.2	14.2*	-38.2	-19.5
COc1ccc(C(=O)C2CCN(C(=O)Nc3ccccc3C)CC2)cc1	3.1	0.8	-2.4	-25.1
COc1ccc(CN(C(=O)CN2C(=O)COc3ccccc32)C2CCCC2)c(OC)c1	0.4	-1.0	-0.3	-2.0
CC1CN(Cc2ccccc2)C(=O)NC1=O (stereo not drawn)	-1.9	-4.7	18.4	9.0
O=C(Nc1ccc(Cl)cc1)/C(=C/c1cccc(O)c1)c1nc2ccccc2s1	6.5	11.3*	-41.4	-33.7
CCN(CC(=O)Nc1c(F)cccc1F)C(=O)c1cc(S(=O)(=O)N(C)C)ccc1N1CCCC1	0.5	-1.7	19.8	-3.2
Cc1cccc(C)c1OCc1cc(C(=O)N(Cc2c(C)nn(C)c2C)C2CC2)no1	2.1	11.4*	-9.8	-11.3
CCCS(=O)(=O)N1CCCC(C(=O)NCCCN2CCN(c3ccc(F)cc3)CC2)C1 (stereo not drawn)	1.2	10.8*	-20.9	-7.1
CC(C)(C)C1CCC(=NNC(=O)c2cc3c(s2)CCCC3)CC1 (stereo not drawn)	1.9	2.3	-2.1	-9.9
SMILES	MOR-DOR ag	HTR5A ag	HTR5A inv ctr	OPRM1-OPRD1 inv
O=C(Nc1cc(Br)ccc1O)c1cc(-c2cccs2)on1	0.9	1.7	-4.8	-4.9
O=C(NCC(c1ccc(F)cc1)N1CCOCC1)c1ccccc1F (stereo not drawn)	-3.2	11.5*	-36.2	16.8
O=C(c1cc(-c2ccc(Cl)s2)nc2ccccc12)N1CCCC1	-3.2	3.3	-12.5	17.2
COCCn1c(SCC(=O)NCc2ccc(F)cc2)nc2ccccc21	-0.1	12.9*	-23.8	0.9
COC(=O)[C@@H]1[C@@H](C#N)C2(c3ccccc3-c3ccccc32)N(c2ccc(Cl)cc2)N1C#N	10.4	8.7*	-8.6	-52.3
CCOC(=O)c1c(NC(=O)COC(=O)c2ncc(Cl)c(Cl)c2Cl)sc(C(=O)N(C)C)c1C	-0.2	-0.9	2.3	1.3
O=C(CSc1ncn[nH]1)Nc1ccc2c(c1)CCC2	-0.3	12.0*	-41.7	1.8
